Laboratory results: PubChem BioAssay (EPA / NIEHS)
Where “and” joins values, the source holds several entries; their conditions need not be identical. Equal entries are not always repeated. Inconclusive results are not listed. Calls of active or inactive are those of the source. Rule for the calls, unless noted: active = hit-call score of the fitted dose curve at least 0.9, where 1 is the maximum; inactive = score below 0.9.

What was measured:
[1] = ATG_GAL4_TRANS: Attagene TRANS-FACTORIAL HepG2 Assay for GAL4 (Internal Marker) (AID 2282976; active = hit-call score of the fitted dose curve at least 0.9, where 1 is the maximum); details: HepG2 Attagene TRANS GAL4 internal marker reporter
Method in brief: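 RT-PCR/capillary electrophoresis readout of reporter mRNA. HepG2, transient MRTU transfection (GAL4-UAS reporters), 24 h compound exposure. Background-control endpoint, positive direction vs DMSO baseline.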

[2] = molecular target: Glucocorticoid receptor (Homo sapiens) (UniProt P04150); assay: ATG_GR_TRANS: Attagene TRANS-FACTORIAL HepG2 Assay for human Glucocorticoid Receptor (GR) (AID 2282978; active = hit-call score of the fitted dose curve at least 0.9, where 1 is the maximum;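 note: activators score as hits since higher reporter transcript over DMSO is fitted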); details: HepG2 Attagene TRANS GR reporter, mRNA transcription
Method in brief: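 Multiplexed TRANS reporter system, HepG2; 24 h exposure; RNA → oligo(dT) RT → reporter-specific PCR → 6-FAM primer extension → HpaI cut → CE fluorescence. Gain-of-signal vs DMSO.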

[3] = molecular target: Oxysterols receptor LXR-alpha (Homo sapiens) (UniProt Q13133); assay: ATG_LXRa_TRANS: Attagene TRANS-FACTORIAL HepG2 Assay for human Liver X Receptor alpha (LXRa) (AID 2282980; active = hit-call score of the fitted dose curve at least 0.9, where 1 is the maximum); details: HepG2 Attagene TRANS reporter, LXRa transactivation
Method in brief: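 Read-out: reporter transcript levels by RT-PCR plus capillary electrophoresis, fluorescence intensity. Transiently transfected HepG2, exogenous NR-GAL4 chimera, GAL4-UAS reporters; 24 h compound exposure. Activity = increase over DMSO negative control.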

[4] = molecular target: Oxysterols receptor LXR-beta (Homo sapiens) (UniProt P55055); assay: ATG_LXRb_TRANS: Attagene TRANS-FACTORIAL HepG2 Assay for human Liver X Receptor beta (LXRb) (AID 2282981; active = hit-call score of the fitted dose curve at least 0.9, where 1 is the maximum); details: HepG2 Attagene TRANS GAL4-LXRb reporter, mRNA
Method in brief: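 HepG2 cells transiently transfected with multiple reporter transcription units carrying chimeric NR-Gal4 proteins acting on GAL4-UAS reporters; compound exposure 24 h. Reporter mRNA quantified by RT-PCR, 6-FAM labelling, HpaI digestion and capillary electrophoresis; gain of signal versus DMSO.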

[5] = molecular target: Hepatocyte nuclear factor 4-alpha (Homo sapiens) (UniProt P41235); assay: ATG_HNF4a_TRANS: Attagene TRANS-FACTORIAL HepG2 Assay for human Hepatocyte Nuclear Factor 4 alpha (HNF4a) (AID 2282982; active = hit-call score of the fitted dose curve at least 0.9, where 1 is the maximum); details: HepG2 HNF4a transactivation reporter, mRNA readout
Method in brief: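 HepG2 cells transiently transfected with multiplexed GAL4-UAS reporter units responsive to chimeric NR-GAL4 proteins; compound exposure 24 h. Reporter mRNA quantified by RT-PCR, 6-FAM labelling, HpaI digestion and capillary electrophoresis; gain of signal versus DMSO baseline.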

[6] = ATG_M_06_TRANS: Attagene TRANS-FACTORIAL HepG2 Assay for M06 Transcription Factor (Internal Marker) (AID 2282983; active = hit-call score of the fitted dose curve at least 0.9, where 1 is the maximum); details: HepG2 Attagene TRANS M06 internal marker reporter
Method in brief: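 After a 24 h chemical treatment of transfected HepG2, RNA underwent DNase I treatment, reverse transcription and reporter-specific PCR; labelled, HpaI-digested products were sized by capillary electrophoresis. Signal increase relative to DMSO defined activity.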

[7] = ATG_M_32_TRANS: Attagene TRANS-FACTORIAL HepG2 Assay for M32 Transcription Factor (Internal Marker) (AID 2282984; active = hit-call score of the fitted dose curve at least 0.9, where 1 is the maximum;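 note: transcript level of a background control reporter unit measured by RT-PCR and capillary electrophoresis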); details: HepG2 Attagene TRANS M32 internal marker reporter
Method in brief: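 HepG2 cells transiently transfected with multiple GAL4-UAS reporter transcription units, dosed for 24 hours; reporter mRNA quantified by RT-PCR, 6-FAM primer extension, HpaI digestion and capillary electrophoresis. Gain-of-signal fitted versus DMSO baseline; internal background-control marker.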

[8] = molecular target: Transcriptional activator Myb (Homo sapiens) (UniProt P10242); assay: ATG_Myb_CIS: Attagene CIS-FACTORIAL HepG2 Assay for human Myeloblastosis (Myb) Proto-Oncogene Transcription Factor (AID 2282986); details: HepG2 Attagene CIS-FACTORIAL Myb reporter transcription; actives raise or lower the signal
Method in brief: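 Endogenous transcription factor activity at a Myb-responsive cis element is reported in human liver HepG2 cells after 24 h chemical treatment. Reporter mRNA is detected by RT-PCR and capillary electrophoresis fluorescence, with DMSO as baseline.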

[9] = molecular target: Nuclear respiratory factor 1 (Homo sapiens) (UniProt Q16656); assay: ATG_NRF1_CIS: Attagene CIS-FACTORIAL HepG2 Assay for human Nuclear Respiratory Factor 1 (NRF1) Orphan Gene (AID 2282987); details: HepG2 NRF1 cis-element reporter, Attagene multiplex; actives raise or lower the signal
Method in brief: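 Human hepatoma HepG2 cells carrying transfected promoter-regulated reporter units were incubated with test chemicals for 24 h. Reporter transcripts were measured by RT-PCR plus capillary electrophoresis, and endpoints derived by bidirectional fitting with DMSO as baseline.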

[10] = ATG_NFI_CIS: Attagene CIS-FACTORIAL HepG2 Assay for human Nuclear Factor I (NFI) (AID 2282989); details: HepG2 cis-regulatory reporter, NFI response element transcription; actives raise or lower the signal
Method in brief: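 Cells: human liver HepG2, transiently transfected with promoter-regulated reporter transcription units. Exposure 24 h. Detection: fluorescent RT-PCR products separated by capillary electrophoresis, normalised to DMSO negative control.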

[11] = molecular target: Myc proto-oncogene protein (Homo sapiens) (UniProt P01106); assay: ATG_Myc_CIS: Attagene CIS-FACTORIAL HepG2 Assay for human Myelocytomatosis (Myc) Proto-Oncogene Transcription Factor (AID 2282990); details: HepG2, Attagene cis-reporter transcription factor activity; actives raise or lower the signal
Method in brief: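 HepG2 cells transiently transfected with multiple cis-promoter-driven reporter transcription units, so endogenous TF activity is read. After 24 h compound exposure, reporter mRNA was quantified by RT-PCR, 6-FAM labelling, HpaI digestion and capillary electrophoresis; bidirectional fit versus DMSO.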

[12] = ATG_NF_kB_CIS: Attagene CIS-FACTORIAL HepG2 Assay for human Nuclear Factor Kappa B (NF-kB) (AID 2282991); details: HepG2 Attagene cis-factorial NF-kB reporter mRNA; actives raise or lower the signal
Method in brief: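 Multiplexed cis-reporter assay in transiently transfected HepG2. 24 h treatment; RNA isolated, RT-PCR, labelled fragments resolved by CE. DMSO baseline.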

[13] = ATG_NRF2_ARE_CIS: Attagene CIS-FACTORIAL HepG2 Assay for human Nuclear Factor Erythroid 2 Related Factor 2 (NFR2) response to Antioxidant Response Elements (ARE) (AID 2282992); details: HepG2 Attagene ARE/NRF2 reporter, transcription factor activity; actives raise or lower the signal;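 for AC50: reporter mRNA level measured by RT-PCR and capillary electrophoresis fluorescence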
Method in brief: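 Cis-factorial assay: transfected HepG2 reporter library, 24 h dosing, mRNA readout via RT-PCR/CE; DMSO-referenced bidirectional analysis.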

[14] = ATG_Oct_MLP_CIS: Attagene CIS-FACTORIAL HepG2 Assay for human Octamer-Binding Transcription Factor (Oct) (AID 2282993); details: HepG2 Attagene cis-factorial Oct reporter, mRNA; actives raise or lower the signal
Method in brief: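 HepG2, transient MRTU transfection, cis promoter elements; 24 h dosing; RT-PCR/CE fluorescence read-out of reporter mRNA; fit both directions vs DMSO.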

[15] = molecular target: Cellular tumor antigen p53 (Homo sapiens) (UniProt P04637); assay: ATG_p53_CIS: Attagene CIS-FACTORIAL HepG2 Assay for human p53 Transcription Factor (AID 2282994); details: HepG2 p53 cis-element reporter, Attagene mRNA; actives raise or lower the signal
Method in brief: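 Using HepG2 hepatoma cells carrying cis-acting multiplexed reporters, mRNA induction is detected after a 24 h exposure. Gain- and loss-of-signal responses are fitted relative to DMSO-treated cells.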

[16] = molecular target: Bile acid receptor (Homo sapiens) (UniProt Q96RI1); assay: ATG_FXR_TRANS: Attagene TRANS-FACTORIAL HepG2 Assay for Farnesoid X Receptor (FXR) (AID 2282979; active = hit-call score of the fitted dose curve at least 0.9, where 1 is the maximum;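 note: hits raise reporter mRNA above DMSO so AC50 marks FXR activation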); details: HepG2 Attagene TRANS FXR-GAL4 reporter transcription
Method in brief: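 Read-out: fluorescent reporter transcripts quantified by capillary electrophoresis after RT-PCR of total RNA. Source cells were HepG2 transiently carrying chimeric NR-GAL4 plus GAL4-UAS reporter units, dosed 24 h. Activity fitted upward relative to DMSO baseline.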

[17] = molecular target: Nuclear receptor subfamily 4 group A member 2 (Homo sapiens) (UniProt P43354); assay: ATG_NURR1_TRANS: Attagene TRANS-FACTORIAL HepG2 Assay for human Nuclear Receptor Related Protein 1 (NURR1) (AID 2282985; active = hit-call score of the fitted dose curve at least 0.9, where 1 is the maximum); details: HepG2 Attagene TRANS reporter, mRNA readout
Method in brief: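 HepG2 cells transiently transfected with GAL4-UAS reporter units and chimeric NR-Gal4 constructs; chemical exposure 24 h. Reporter mRNA quantified by RT-PCR, fluorescent labelling and capillary electrophoresis; gain of signal fitted relative to DMSO baseline.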

[18] = molecular target: Estrogen-related receptor gamma (Homo sapiens) (UniProt P62508); assay: ATG_ERRg_TRANS: Attagene TRANS-FACTORIAL HepG2 Assay for human Estrogen-Related Receptor gamma (ERRg) (AID 2282977; active = hit-call score of the fitted dose curve at least 0.9, where 1 is the maximum;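 note: hits increase reporter signal over DMSO so potencies reflect activators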); details: HepG2 Attagene TRANS reporter, ERRg transactivation
Method in brief: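 Transient HepG2 transfectants, 24 h compound exposure, GAL4-UAS reporter mRNA by RT-PCR/6-FAM labelling/capillary electrophoresis; positive direction vs DMSO.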

[19] = BSK_3C_TissueFactor: BioMAP Diversity Plus: 3C Assay for Tissue Factor Biomarker Activity (AID 2282997); details: BioMAP 3C HUVEC, tissue factor biomarker readout; actives raise or lower the signal
Method in brief: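 Human vascular primary cells (umbilical vein endothelium) received test chemical; Tissue Factor was determined by ELISA at 24 h, and both gain and loss of signal versus DMSO were fitted.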

[20] = BSK_3C_uPAR: BioMAP Diversity Plus: 3C Assay for Urokinase-type plasminogen activator receptor (uPAR) Biomarker Activity (AID 2282998); details: BioMAP 3C HUVEC, uPAR biomarker ELISA; actives raise or lower the signal
Method in brief: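 A multiplexed primary-cell system built on human umbilical vein endothelium was used, with chemical present for 24 h before reading. Cell-surface uPAR was detected by ELISA; signal change in either direction counted against DMSO.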

Measured: AC50

Sequence of Transcriptional activator Myb (Homo sapiens) (P10242 whole entry, looked up): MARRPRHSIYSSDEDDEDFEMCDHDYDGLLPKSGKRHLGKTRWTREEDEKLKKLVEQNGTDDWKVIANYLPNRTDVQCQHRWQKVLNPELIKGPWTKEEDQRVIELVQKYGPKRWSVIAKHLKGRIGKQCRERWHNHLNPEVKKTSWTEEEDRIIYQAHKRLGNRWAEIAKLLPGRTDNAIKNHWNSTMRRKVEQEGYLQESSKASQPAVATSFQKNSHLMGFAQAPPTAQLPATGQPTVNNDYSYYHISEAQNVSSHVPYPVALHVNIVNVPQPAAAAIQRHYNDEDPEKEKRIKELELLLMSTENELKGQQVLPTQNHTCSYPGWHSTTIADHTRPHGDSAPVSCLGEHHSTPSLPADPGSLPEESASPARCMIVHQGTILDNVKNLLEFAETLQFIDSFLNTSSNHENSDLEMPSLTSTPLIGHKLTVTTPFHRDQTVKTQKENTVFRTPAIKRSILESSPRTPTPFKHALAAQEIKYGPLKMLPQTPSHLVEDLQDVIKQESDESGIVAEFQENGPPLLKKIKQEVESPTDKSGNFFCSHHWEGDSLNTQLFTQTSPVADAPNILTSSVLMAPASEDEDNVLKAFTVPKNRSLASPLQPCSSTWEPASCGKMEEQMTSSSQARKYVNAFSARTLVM
Sequence of Nuclear receptor subfamily 4 group A member 2 (Homo sapiens) (P43354 whole entry, looked up, the tested form may be a part): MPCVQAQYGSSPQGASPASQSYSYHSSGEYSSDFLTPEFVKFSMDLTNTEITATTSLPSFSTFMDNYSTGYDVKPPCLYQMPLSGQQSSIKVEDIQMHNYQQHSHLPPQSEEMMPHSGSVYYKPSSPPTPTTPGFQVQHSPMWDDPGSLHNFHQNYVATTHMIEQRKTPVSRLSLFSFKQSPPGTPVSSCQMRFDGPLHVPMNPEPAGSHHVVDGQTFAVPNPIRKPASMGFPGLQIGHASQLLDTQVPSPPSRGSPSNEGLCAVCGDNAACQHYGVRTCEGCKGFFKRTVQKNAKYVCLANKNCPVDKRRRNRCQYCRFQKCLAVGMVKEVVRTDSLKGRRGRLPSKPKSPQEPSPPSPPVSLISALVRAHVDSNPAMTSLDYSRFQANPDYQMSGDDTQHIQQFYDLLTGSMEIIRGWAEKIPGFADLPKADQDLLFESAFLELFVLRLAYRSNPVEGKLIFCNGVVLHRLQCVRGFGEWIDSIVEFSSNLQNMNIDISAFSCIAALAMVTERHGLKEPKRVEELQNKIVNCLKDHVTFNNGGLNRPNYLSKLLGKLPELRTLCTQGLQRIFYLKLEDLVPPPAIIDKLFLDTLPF
Sequence of Myc proto-oncogene protein (Homo sapiens) (P01106 whole entry, looked up): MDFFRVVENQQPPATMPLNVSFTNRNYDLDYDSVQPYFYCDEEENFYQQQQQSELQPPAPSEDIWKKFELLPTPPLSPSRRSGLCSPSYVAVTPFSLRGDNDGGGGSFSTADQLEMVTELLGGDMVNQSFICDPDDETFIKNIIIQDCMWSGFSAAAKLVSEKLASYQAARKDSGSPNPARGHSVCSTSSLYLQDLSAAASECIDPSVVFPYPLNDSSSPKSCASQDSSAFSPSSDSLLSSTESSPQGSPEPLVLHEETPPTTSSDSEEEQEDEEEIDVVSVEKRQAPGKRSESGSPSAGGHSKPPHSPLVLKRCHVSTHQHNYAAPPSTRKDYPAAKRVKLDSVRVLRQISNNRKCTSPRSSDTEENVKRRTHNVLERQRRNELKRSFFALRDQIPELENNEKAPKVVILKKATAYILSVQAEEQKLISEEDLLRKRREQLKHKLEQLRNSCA
Sequence of Bile acid receptor (Homo sapiens) (Q96RI1 whole entry, looked up, the tested form may be a part): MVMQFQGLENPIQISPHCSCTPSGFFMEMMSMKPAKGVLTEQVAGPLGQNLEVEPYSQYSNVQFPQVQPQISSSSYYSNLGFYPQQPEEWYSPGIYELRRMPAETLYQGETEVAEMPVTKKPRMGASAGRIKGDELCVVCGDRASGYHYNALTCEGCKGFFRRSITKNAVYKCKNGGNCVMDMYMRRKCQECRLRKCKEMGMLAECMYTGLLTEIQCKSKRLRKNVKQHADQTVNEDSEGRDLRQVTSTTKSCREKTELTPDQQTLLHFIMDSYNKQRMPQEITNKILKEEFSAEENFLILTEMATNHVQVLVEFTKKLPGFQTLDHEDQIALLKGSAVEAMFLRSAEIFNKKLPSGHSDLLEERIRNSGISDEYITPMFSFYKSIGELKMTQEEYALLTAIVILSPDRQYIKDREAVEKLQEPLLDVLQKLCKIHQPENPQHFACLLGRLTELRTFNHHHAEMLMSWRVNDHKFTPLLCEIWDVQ
Sequence of Glucocorticoid receptor (Homo sapiens) (P04150 whole entry, looked up): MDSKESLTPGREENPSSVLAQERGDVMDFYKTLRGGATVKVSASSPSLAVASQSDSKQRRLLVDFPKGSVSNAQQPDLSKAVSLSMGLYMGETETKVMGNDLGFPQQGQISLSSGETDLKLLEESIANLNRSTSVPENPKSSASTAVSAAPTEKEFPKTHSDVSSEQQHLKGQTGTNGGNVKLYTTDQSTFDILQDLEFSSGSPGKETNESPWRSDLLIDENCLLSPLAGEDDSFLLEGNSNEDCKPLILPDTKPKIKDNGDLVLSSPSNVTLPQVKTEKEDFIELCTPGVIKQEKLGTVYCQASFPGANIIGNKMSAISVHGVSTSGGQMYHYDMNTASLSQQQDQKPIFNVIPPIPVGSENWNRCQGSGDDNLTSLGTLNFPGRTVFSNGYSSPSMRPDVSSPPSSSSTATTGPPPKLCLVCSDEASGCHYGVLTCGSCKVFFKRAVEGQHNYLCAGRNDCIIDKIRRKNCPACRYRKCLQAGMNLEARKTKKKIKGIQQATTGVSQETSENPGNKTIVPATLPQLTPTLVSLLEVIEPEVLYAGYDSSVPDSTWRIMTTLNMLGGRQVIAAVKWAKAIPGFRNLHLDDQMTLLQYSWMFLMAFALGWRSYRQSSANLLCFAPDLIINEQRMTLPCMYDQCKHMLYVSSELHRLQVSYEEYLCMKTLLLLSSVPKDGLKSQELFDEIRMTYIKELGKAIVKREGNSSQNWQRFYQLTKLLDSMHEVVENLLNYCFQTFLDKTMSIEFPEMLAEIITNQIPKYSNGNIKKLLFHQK
Sequence of Nuclear respiratory factor 1 (Homo sapiens) (Q16656 whole entry, looked up): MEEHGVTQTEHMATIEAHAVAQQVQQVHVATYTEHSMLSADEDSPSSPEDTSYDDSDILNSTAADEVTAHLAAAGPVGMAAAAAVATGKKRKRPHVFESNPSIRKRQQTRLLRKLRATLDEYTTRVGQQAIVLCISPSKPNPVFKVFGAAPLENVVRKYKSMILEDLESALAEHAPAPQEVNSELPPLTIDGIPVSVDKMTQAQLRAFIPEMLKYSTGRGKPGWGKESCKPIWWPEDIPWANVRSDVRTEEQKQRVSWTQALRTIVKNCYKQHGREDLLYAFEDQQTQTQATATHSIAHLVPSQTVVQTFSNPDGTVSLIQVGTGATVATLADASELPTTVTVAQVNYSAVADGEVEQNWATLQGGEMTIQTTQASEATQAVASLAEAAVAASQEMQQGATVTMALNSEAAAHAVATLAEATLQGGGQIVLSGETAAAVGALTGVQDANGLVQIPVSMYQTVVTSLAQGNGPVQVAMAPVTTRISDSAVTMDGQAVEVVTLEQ
Sequence of Cellular tumor antigen p53 (Homo sapiens) (P04637 whole entry, looked up): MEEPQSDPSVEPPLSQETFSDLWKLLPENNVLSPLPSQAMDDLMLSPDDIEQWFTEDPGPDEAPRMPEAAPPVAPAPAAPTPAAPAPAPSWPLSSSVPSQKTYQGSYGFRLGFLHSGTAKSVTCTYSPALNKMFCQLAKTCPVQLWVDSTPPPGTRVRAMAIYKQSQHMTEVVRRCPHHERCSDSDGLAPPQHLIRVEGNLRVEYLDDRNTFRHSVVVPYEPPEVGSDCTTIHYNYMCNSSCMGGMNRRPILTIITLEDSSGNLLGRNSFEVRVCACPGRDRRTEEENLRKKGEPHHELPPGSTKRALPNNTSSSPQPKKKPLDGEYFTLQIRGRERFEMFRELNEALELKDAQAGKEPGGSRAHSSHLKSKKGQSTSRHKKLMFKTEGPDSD
Sequence of Oxysterols receptor LXR-alpha (Homo sapiens) (Q13133 whole entry, looked up, the tested form may be a part): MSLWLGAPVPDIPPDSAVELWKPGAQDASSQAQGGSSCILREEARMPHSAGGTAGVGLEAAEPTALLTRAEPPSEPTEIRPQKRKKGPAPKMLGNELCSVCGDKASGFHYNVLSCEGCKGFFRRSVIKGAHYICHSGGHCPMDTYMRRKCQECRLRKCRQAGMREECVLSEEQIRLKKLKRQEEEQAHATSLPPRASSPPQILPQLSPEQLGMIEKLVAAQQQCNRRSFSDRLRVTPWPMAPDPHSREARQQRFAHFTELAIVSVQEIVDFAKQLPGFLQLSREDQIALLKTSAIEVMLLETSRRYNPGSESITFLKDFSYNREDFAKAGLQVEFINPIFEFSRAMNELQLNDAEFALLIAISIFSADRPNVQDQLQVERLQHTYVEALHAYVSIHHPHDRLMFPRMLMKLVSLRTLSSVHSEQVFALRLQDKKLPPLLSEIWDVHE
Sequence of Estrogen-related receptor gamma (Homo sapiens) (P62508 whole entry, looked up, the tested form may be a part): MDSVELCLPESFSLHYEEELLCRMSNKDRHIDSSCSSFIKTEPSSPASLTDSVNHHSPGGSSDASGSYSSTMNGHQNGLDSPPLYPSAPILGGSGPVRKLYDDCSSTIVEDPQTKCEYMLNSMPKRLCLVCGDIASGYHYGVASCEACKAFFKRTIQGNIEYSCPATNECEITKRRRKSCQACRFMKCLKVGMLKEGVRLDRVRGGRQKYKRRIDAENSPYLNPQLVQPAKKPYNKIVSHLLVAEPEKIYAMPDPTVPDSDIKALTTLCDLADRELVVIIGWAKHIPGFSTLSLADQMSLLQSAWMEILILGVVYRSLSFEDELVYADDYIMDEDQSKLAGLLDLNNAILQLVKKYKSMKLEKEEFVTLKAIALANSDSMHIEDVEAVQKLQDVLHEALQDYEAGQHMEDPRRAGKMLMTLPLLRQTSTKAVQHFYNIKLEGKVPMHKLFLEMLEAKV

FC(F)(F)c1ccc(Cl)cc1
inactive: [1] | [2] | [3] | [4] | [5] | [6] | [7] | [8] | [9] | [10] | [11] | [12] | [13] | [14] | [15]

CCCCc1ccc(O)cc1
active: [13] 66.7 µM
inactive: [1] | [2] | [16] | [6] | [7] | [17] | [8] | [9] | [10] | [11] | [12] | [14]

CCCCOCC1CO1 (stereo not given)
inactive: [1] | [18] | [17] | [8] | [9] | [10] | [11] | [13] | [14]

CC(O)C(F)(F)C(F)(F)F (stereo not given)
inactive: [1] | [18] | [2] | [16] | [3] | [6] | [7] | [17] | [8] | [9] | [10] | [11] | [12] | [13] | [14] | [15] | [19] | [20]

CC(C)(C)OOC(C)(C)C
inactive: [1] | [2] | [16] | [3] | [6] | [17] | [8] | [9] | [10] | [11] | [12] | [13] | [14] | [19] | [20]

N#Cc1c(-c2ccc(Cl)cc2)[nH]c(C(F)(F)F)c1Br
inactive: [1] | [18] | [2] | [16] | [17] | [8] | [9] | [10] | [11] | [12]
active: [13] 0.0823 µM | [14] 67.5 nM | [19] 20 µM | [20] 469 nM

COCCOCCO
inactive: [1] | [18] | [5] | [6] | [8] | [9] | [10] | [11] | [12] | [13] | [14] | [19] | [20]

Cc1c([N+](=O)[O-])cc2c(c1[N+](=O)[O-])C(C)(C)CC2(C)C
inactive: [1] | [2] | [16] | [3] | [6] | [8] | [9] | [10] | [13] | [14] | [15]
active: [17] 14.6 µM | [11] 3.03 µM | [19] 3.62 µM | [20] 870 nM

COC(=O)C(F)(F)C(F)(F)OC(F)(C(F)(F)F)C(F)(F)OC(F)=C(F)F (stereo not given)
active: [13] 4.38 µM and 10.3 µM and 5.16 µM
inactive: [1] | [18] | [2] | [16] | [3] | [4] | [6] | [7] | [17] | [8] | [9] | [10] | [11] | [12] | [14] | [19] | [20]
